CYP2C9 inhib: blockers of cytochrome P450 2C9 activity – biochemical, luminescence, ADME assay, primary screen | P11712 | CYP2C9 Supersomes, luciferin-H conversion | inhibition, % at 5 µM | 96,000 compounds, 20% hits | AID 777, 2007;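 active = blocking of liver enzyme CYP2C9 beyond about 50% at 5 µM, limit read from the data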
CYP2C9 act: human CYP2C9 activators, primary screen, biochemical, luminescence | recombinant CYP2C9, luciferin-H conversion; stronger effect = higher value; factor 1 = untreated enzyme, 0 = blocked | Cytochrome P450 2C9 (Homo sapiens), P11712 | AID 1024, 2008 | 96,000 compounds, 1.4% hits | activation factor at 5 µM;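 active = activation factor of 2 or more for CYP2C9 at a 5 µM dose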;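 note: 0 = sulfaphenazole-blocked wells and 1 = vehicle-only wells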
CYP2C19 inh: blockers of cytochrome P450 2C19 activity – biochemical, luminescence, ADME assay, primary screen | P33261 | CYP2C19 Supersomes, luciferin-H EGE luminescence, 30 min | inhibition, % at 5 µM | 96,000 compounds, 21% hits | AID 778, 2007;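 active = CYP2C19 inhibition above a set limit at 5 µM in the primary screen, cut at about 50% in these data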;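 note: plate controls were negative control wells for no effect and 2.5 mM tranylcypromine positive control for full effect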
Target sequence (P33261 whole entry, looked up): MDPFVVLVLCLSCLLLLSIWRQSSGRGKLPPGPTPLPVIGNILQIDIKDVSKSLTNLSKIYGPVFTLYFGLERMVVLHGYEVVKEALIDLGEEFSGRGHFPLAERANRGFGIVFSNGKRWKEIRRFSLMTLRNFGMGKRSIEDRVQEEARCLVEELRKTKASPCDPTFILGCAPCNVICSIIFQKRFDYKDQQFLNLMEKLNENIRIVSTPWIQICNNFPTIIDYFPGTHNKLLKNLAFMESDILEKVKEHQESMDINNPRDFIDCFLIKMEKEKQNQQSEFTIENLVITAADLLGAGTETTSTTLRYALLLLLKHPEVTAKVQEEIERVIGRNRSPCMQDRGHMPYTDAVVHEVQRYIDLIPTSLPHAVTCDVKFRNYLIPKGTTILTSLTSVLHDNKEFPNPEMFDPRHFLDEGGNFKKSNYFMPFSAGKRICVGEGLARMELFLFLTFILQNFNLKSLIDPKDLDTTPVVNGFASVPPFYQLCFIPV
Cav3 T inh: Cav3.2 calcium influx blockers – cell-based, Fluo-4 calcium fluorescence, FDSS, MLSMR library, primary screen; Voltage-dependent T-type calcium channel subunit alpha-1H (Homo sapiens), O95180; Cav3.2-expressing cells; stronger effect = lower value; B-score at 10 µM; 100,000 compounds, 4% hits;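 active = single-dose well whose peak fluorescence ratio is a statistical outlier from its plate by either plate-standardised score or position-corrected B-score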
CYP2C19 activ: human CYP2C19 activators, primary screen, biochemical, luminescence; Cytochrome P450 2C19 (Homo sapiens), P33261; recombinant CYP2C19, luciferin-H EGE luminescence; stronger effect = higher value; 0 = fully inhibited enzyme, 1 = untreated enzyme; activation factor at 5 µM; 96,000 tested, under 10 active;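 active = activation factor of at least 2 at 5 µM in the primary screen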;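 note: 0 = wells with 2.5 mM tranylcypromine and 1 = vehicle-only wells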
* marks the source's active call; other numbers are inactive results; . = no result given. Hits are enriched below; roughly 27% of the tested compounds scored in any of these assays.

SMILES	CYP2C9 inhib	CYP2C9 act	CYP2C19 inh	Cav3 T inh	CYP2C19 activ
COC(=O)C1NC(=O)N2C(C(=O)OC)C(C)(C)S[C@H]12 (stereo not given in full)	.	.	.	1.9	.
O=C(NCC1CCCO1)c1cc(-c2ccccc2)on1 (stereo not given)	-156	2.6*	-4	0.4	1
Cc1ccccc1OCC(=O)NC1=NCCS1	38	0.6	51*	-0.46	0.5
Cc1ccc(C)c(CN2C(=O)C3(OCCCO3)c3ccccc32)c1	72*	0.3	52*	-1.4	0.5
CCOC(=O)c1c(NC(=O)CCN2C(=O)c3ccccc3C2=O)sc(C(=O)OC(C)C)c1C	60*	0.4	23	-2.2	0.8
C=CCOC(=O)C1=C(C)N(C)C(=O)NC1c1cc2c(cc1Br)OCO2 (stereo not given)	71*	0.3	96*	-0.58	0
COC(=O)c1ccc(C(=O)OC)c(NS(=O)(=O)c2ccc(NC(C)=O)cc2)c1	90*	0.1	62*	0.18	0.4
Nc1nnc(SCc2cc3c(cc2Cl)OCO3)s1	49	0.5	70*	0.042	0.3
COc1ccc2c(c1)c(=O)c(C(=O)c1ccccc1)cn2Cc1ccc(C)cc1	.	.	.	-5.5*	.
CCOC(=O)CSc1nnc2n(C3CCCCC3)c(=O)c3c4c(sc3n12)CCCC4	63*	0.4	54*	-3.7	0.5
C/C=C/C(=O)Nc1ccccc1Br	-1	1	7	1.5	0.9
Cc1cc(Cl)cc(C)c1OCCCCN1CCOCC1	0	1	54*	-0.0097	0.5
COc1ccc(C2C(C(=O)NCC3CCCO3)c3cc(OC)c(OC)cc3C(=O)N2C)cc1OC (stereo not given)	12	0.9	42	0.07	0.6
CCCCN(CCCC)S(=O)(=O)c1ccc(N2CCCC2=O)c([N+](=O)[O-])c1	.	.	.	-1.5	.
CCOC(=O)c1ccc2c(c1)nc(COc1ccc(OC)cc1)n2CC	55*	0.4	76*	-1.2	0.2
CC(Oc1ccccc1)C(=O)Nc1cccc(-c2nc3ccccc3[nH]2)c1 (stereo not given)	98*	0	79*	-4.6*	0.2
O=C(O)CCS(=O)(=O)c1cccc2cccnc12	1	1	-6	1.3	1.1
CCOC(=O)c1sc(=S)n(C)c1C	-16	1.2	8	0.8	0.9
Cn1c(=O)c2c(nc(SCCCC#N)n2Cc2c(F)cccc2Cl)n(C)c1=O	59*	0.4	14	0.35	0.9
O=C(CSc1nc2ccccc2c(=O)[nH]1)c1ccc(O)c(O)c1	77*	0.2	22	0.46	0.8
COc1ccc2nc(NC(=O)CN(C)S(=O)(=O)c3cccs3)sc2c1	62*	0.4	80*	-1.2	0.2
CCCCn1nnc(NC(=O)c2ccc(-c3cccc(Cl)c3)o2)n1	-46	1.5	14	-4.9*	0.9
COc1cc(OC)cc(C(=O)OCc2cc3ccccc3[nH]c2=O)c1	2	1	15	0.15	0.9
O=C(CCSc1ccc(Cl)cc1)N1CCN(c2ncccn2)CC1	65*	0.4	25	-4.7*	0.7
O=C(CCNS(=O)(=O)c1ccc(Cl)cc1)NCc1cccnc1	24	0.8	44	-0.043	0.6
SMILES	CYP2C9 inhib	CYP2C9 act	CYP2C19 inh	Cav3 T inh	CYP2C19 activ
COCCN1C(=O)c2ccccc2C(C(=O)NCCCN2CCCC2=O)C1c1c[nH]c2ccccc12 (stereo not given)	.	.	.	0.083	.
O=C(CSc1nncs1)N1c2ccccc2Sc2ccccc21	37	0.6	62*	0.4	0.4
C=CCNC(=O)NC(=O)COC(=O)CCCSc1nc2ccccc2[nH]1	-20	1.2	16	0.51	0.8
COc1ccc(NC(=O)c2nc[nH]c2C(=O)N(C)Cc2ccccc2)cc1	.	.	.	-2.4	.
COc1ccc(C)cc1N(CC(N)=O)S(=O)(=O)c1ccc(C)cc1	54*	0.5	90*	.	0.1
CCOC(=O)c1ccccc1NC(=O)c1cccc(F)c1	-11	1.1	19	-1	0.8
O=C(c1cccs1)N1CCCC(c2ccccc2)C1 (stereo not given)	53*	0.5	85*	-0.76	0.1
CC(C)(C)c1cc(C(F)(F)F)nc(SCCCNC(=O)c2ccco2)n1	88*	0.1	92*	-4.6*	0.1
Cc1ccc(N(C(=O)CNC(=O)c2ccco2)C(C(=O)NCC2CCCO2)c2ccccc2)cc1 (stereo not given)	16	0.8	85*	0.2	0.1
O=C(NCc1ccccc1)N1CCn2c(nc3ccccc32)C1	.	.	.	1.1	.
O=C1OCc2cc(NS(=O)(=O)c3cccs3)ccc21	89*	0.1	76*	0.3	0.2
Cc1cccc(N(C(=O)c2csnn2)C(C(=O)NC(C)(C)C)c2cccs2)c1 (stereo not given)	7	0.9	31	-0.0012	0.7
Cc1nc2ccc(Nc3nc4cc(S(=O)(=O)N5CCOCC5)ccc4o3)cc2s1	36	0.6	21	-0.092	0.8
Cn1c(C(=O)N2CCCCCC2)cc2c(=O)n(C)c3ccccc3c21	-4	1	35	0.4	0.6
O=C(CCN1CCN(c2ccccc2)CC1)Nc1ccc2c(c1)OCO2	.	.	.	-0.31	.
COCCNC(=O)CN(Cc1ccc(Cl)cc1)S(C)(=O)=O	-12	1.1	16	-0.28	0.8
CC1CCc2cc(F)ccc2N1C(=O)c1ccc2c(c1)OCO2 (stereo not given)	26	0.7	62*	-3.1	0.4
COc1ccc2cc(C3(C)NC(=O)N(CC(=O)NCCC4=CCCCC4)C3=O)ccc2c1 (stereo not given)	31	0.7	12	-7.4*	0.9
N#CC1=C(N)SC(N)=C(C#N)C1C1CC=CCC1 (stereo not given)	48	0.5	84*	0.24	0.2
CC(C(=O)Nc1ccc(S(=O)(=O)N2CCCC2)cc1)N1CCN(C(=O)c2ccco2)CC1 (stereo not given)	64*	0.4	13	1	0.9
O=C(O)C1=C[C@H](c2ccccc2)C[C@H](OCCCCO)O1	.	.	.	0.69	.
CN(C)CCNc1oc(COc2cccc(Cl)c2)nc1C#N	-28	1.3	-12	0.028	1.1
O=C(NCCCn1ccnc1)C(=O)NCc1ccc(Cl)cc1	.	.	.	-0.16	.
FC(F)(F)c1nc(N2CCCC2)ncc1-c1nnnn1-c1ccc(Cl)cc1	39	0.6	90*	-4.8*	0.1
CCc1cc(=O)oc2cc(OCc3nn[nH]n3)ccc12	40	0.6	23	0.19	0.8
CCOC(=O)c1c(NC(=O)c2ccccc2)sc2c(O)c(CN(CC)CC)ccc12	47	0.5	14	-0.14	0.9
Cc1ccc(NC(=O)CS(=O)Cc2nc(-c3ccc(C)cc3)oc2C)cc1 (stereo not given)	60*	0.4	36	-4.6*	0.6
O=C1CCCCCN1CP(=O)(O)CN1CCOCC1	2	1	2	.	1
Cc1noc(C)c1COC(=O)c1ccccc1Sc1ccccc1C#N	74*	0.3	59*	-3.5	0.4
